The results in this text go back to paper PMC7862700, “An all-to-all approach to the identification of sequence-specific readers for epigenetic DNA modifications on cytosine”.

Holding throughout (test): DAPPL (digital affinity profiling via proximity ligation, sequencing); 10 mM Tris-HCl pH 7.5, 50 mM NaCl, 1 mM DTT, 4% glycerol, room temperature, 30 min; GST-TFs on glutathione beads, 16-mer random dsDNA library, 0.1% formaldehyde crosslink after washing; high values mean tight binding
Holding throughout (details): protein: recombinant; tags: N-terminal GST; dsDNA, one strand shown

One test deals with T1, FLI1 (Homo sapiens, UniProt Q01543 1-452).
T1 sequence: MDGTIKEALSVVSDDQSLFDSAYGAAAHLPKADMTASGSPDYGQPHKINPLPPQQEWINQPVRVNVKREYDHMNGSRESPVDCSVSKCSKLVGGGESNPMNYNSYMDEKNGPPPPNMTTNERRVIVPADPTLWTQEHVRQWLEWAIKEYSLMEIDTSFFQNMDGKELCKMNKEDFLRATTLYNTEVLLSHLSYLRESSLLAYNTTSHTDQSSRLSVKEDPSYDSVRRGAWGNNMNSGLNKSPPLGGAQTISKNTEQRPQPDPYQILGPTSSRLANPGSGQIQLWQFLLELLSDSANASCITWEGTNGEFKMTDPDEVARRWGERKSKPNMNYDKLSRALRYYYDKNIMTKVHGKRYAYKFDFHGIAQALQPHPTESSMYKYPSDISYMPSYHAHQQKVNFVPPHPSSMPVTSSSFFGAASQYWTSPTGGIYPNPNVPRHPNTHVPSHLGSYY
Summed up:
(§1)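 Pools were built from human transcription factors expressed in yeast as GST fusions, captured on glutathione beads and DNA-barcoded, along with a tag-only sample. Incubation with 200 nmole of a 16-mer random double-stranded DNA library lasted 30 min at room temperature in Tris/NaCl/DTT/glycerol buffer, and was followed by washing, 0.1% formaldehyde crosslinking, proximity ligation, PCR amplification and Illumina NextSeq500 sequencing. Binding signal is the quotient of each hexamer's read frequency for a factor and its frequency for the tag-only sample.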

The target of the next test is T2, ELK1 (Homo sapiens, UniProt P19419 1-428).
T2 sequence: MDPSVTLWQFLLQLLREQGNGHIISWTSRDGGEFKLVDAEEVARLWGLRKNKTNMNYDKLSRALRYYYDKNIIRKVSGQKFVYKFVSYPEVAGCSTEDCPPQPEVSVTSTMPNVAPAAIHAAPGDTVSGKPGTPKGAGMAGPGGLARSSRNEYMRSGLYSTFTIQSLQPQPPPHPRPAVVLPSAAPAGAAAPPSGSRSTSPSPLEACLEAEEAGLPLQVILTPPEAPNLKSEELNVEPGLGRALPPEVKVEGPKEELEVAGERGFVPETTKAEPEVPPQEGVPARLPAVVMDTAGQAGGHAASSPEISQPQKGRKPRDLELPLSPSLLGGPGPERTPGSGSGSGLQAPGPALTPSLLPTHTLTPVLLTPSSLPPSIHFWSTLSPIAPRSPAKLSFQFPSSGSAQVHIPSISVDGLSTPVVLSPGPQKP
Summed up: as §1

The next test addresses T3, GABPA (Homo sapiens, UniProt Q06546 1-454).
T3 sequence: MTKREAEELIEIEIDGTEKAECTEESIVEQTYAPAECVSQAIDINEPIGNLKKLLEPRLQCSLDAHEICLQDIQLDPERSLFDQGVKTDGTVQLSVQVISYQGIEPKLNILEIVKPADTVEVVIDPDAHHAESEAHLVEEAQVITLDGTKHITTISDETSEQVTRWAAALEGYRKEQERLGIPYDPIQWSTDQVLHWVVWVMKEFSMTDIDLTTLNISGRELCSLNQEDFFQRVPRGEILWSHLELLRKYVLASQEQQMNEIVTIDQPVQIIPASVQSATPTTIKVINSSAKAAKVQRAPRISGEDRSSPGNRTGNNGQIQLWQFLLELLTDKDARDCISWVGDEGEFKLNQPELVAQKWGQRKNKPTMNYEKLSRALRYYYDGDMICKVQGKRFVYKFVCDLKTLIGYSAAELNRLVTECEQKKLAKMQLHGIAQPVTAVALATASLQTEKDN
The gist of the method: as §1

For a further test, the target named is T4, ERG (Homo sapiens, UniProt P11308 1-479).
T4 sequence: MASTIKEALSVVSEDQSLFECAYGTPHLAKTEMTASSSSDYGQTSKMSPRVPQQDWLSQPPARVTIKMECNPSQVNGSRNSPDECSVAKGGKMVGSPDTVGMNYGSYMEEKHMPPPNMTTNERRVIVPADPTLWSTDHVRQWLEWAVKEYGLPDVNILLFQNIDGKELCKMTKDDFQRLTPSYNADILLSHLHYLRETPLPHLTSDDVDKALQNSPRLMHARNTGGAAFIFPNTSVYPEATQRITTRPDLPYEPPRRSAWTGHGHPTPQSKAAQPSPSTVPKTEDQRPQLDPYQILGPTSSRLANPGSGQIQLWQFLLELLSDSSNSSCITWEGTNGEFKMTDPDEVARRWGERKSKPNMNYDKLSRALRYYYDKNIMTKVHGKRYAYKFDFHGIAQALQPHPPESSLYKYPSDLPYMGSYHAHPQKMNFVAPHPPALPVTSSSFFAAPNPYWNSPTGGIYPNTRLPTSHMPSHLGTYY
The gist of the method:
as §1

A further test has as its target ELF1 (Homo sapiens, UniProt P32519 1-619). Summed up:
as §1

The target of a further test is T5, EHF (Homo sapiens, UniProt Q9NZC4 1-300).
T5 sequence: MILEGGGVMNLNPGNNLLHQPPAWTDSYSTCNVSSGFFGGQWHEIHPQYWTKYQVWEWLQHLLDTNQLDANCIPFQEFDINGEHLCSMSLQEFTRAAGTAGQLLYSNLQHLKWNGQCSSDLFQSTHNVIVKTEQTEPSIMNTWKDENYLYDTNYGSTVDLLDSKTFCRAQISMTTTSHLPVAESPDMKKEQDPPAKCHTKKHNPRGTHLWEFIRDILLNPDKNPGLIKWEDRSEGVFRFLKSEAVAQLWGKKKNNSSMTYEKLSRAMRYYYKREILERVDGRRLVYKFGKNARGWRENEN
The gist of the method: as §1

A further test has as its target SPI1 (Homo sapiens, UniProt P17947 1-270). Summed up:
as §1

For another test, the target named is SPIB (Homo sapiens, UniProt Q01892 1-262). The gist of the method:
as §1

For another test, the target named is T6, ELK3 (Homo sapiens, UniProt P41970 1-407).
T6 sequence: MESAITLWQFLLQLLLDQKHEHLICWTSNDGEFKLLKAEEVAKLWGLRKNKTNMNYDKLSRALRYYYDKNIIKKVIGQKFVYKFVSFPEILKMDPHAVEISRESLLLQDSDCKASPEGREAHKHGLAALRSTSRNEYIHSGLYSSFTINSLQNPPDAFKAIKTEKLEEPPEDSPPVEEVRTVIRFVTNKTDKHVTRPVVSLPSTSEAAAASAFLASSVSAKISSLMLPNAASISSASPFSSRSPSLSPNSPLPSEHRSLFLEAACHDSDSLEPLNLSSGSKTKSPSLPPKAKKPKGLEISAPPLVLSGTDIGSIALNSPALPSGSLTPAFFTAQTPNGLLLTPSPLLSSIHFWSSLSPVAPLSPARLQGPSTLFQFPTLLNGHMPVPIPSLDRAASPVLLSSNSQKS
Summed up:
as §1

Sequence of SPIB (Q01892 whole entry): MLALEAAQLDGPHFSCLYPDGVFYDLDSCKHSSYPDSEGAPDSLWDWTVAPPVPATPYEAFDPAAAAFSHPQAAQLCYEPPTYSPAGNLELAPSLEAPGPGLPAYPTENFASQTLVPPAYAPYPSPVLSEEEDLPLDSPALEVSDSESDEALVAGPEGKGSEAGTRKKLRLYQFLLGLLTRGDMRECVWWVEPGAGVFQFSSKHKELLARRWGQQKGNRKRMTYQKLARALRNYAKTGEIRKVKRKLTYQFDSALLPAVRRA
Sequence of ELF1 (P32519 whole entry): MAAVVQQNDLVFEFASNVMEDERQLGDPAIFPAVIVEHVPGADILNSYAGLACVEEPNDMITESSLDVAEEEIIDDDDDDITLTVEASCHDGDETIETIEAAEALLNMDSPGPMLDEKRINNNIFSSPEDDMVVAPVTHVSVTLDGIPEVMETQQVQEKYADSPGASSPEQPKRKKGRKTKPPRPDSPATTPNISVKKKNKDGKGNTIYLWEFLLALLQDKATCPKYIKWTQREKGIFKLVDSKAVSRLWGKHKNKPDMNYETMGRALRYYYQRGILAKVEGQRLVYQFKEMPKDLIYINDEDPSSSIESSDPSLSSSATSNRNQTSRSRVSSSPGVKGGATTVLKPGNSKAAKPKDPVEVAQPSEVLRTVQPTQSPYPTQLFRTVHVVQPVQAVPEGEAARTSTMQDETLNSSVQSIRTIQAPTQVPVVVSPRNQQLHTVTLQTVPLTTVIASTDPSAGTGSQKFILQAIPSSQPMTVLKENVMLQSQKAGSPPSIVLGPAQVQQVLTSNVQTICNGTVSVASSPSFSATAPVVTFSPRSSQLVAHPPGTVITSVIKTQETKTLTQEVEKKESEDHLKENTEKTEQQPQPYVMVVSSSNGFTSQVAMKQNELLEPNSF

Regarding TTCCCG, the binding signal was 1.8 fold enrichment (6-mer frequency, TF over GST control) in the test with FLI1; 1.73 fold enrichment (6-mer frequency, TF over GST control) with ELK1; 1.93 fold enrichment (6-mer frequency, TF over GST control) in the test with GABPA; 2.03 fold enrichment (6-mer frequency, TF over GST control) with ERG; 1.82 fold enrichment (6-mer frequency, TF over GST control) with ELF1; 1.98 fold enrichment (6-mer frequency, TF over GST control) with EHF. The binding signal with SPI1 is 2.02 fold enrichment (6-mer frequency, TF over GST control); with SPIB, 2.17 fold enrichment (6-mer frequency, TF over GST control); with ELK3 it was 1.78 fold enrichment (6-mer frequency, TF over GST control).
For the sequence AAACAA, the binding signal with FLI1 is 1.24 fold enrichment (6-mer frequency, TF over GST control); with ELK1 it was 1.33 fold enrichment (6-mer frequency, TF over GST control); with GABPA, 1.2 fold enrichment (6-mer frequency, TF over GST control); with ERG, 1.38 fold enrichment (6-mer frequency, TF over GST control); with ELF1 it was 1.28 fold enrichment (6-mer frequency, TF over GST control); in the test with EHF it was 1.26 fold enrichment (6-mer frequency, TF over GST control). In addition, the binding signal is 1.32 fold enrichment (6-mer frequency, TF over GST control) with SPI1; 1.21 fold enrichment (6-mer frequency, TF over GST control) with SPIB; 1.36 fold enrichment (6-mer frequency, TF over GST control) in the test with ELK3.
Regarding GAACAA, the binding signal was 1.17 fold enrichment (6-mer frequency, TF over GST control) in the test with FLI1; 1.13 fold enrichment (6-mer frequency, TF over GST control) with ELK1; 1.16 fold enrichment (6-mer frequency, TF over GST control) with GABPA; 1.14 fold enrichment (6-mer frequency, TF over GST control) with ERG; 1.22 fold enrichment (6-mer frequency, TF over GST control) with ELF1; 1.22 fold enrichment (6-mer frequency, TF over GST control) with EHF. Moreover, the binding signal is 1.15 fold enrichment (6-mer frequency, TF over GST control) with SPI1; 1.24 fold enrichment (6-mer frequency, TF over GST control) in the test with SPIB; 1.2 fold enrichment (6-mer frequency, TF over GST control) with ELK3.
On to ATCACC, for which the binding signal with FLI1 was 1.17 fold enrichment (6-mer frequency, TF over GST control); with ELK1, 1.18 fold enrichment (6-mer frequency, TF over GST control); with GABPA it was 1.13 fold enrichment (6-mer frequency, TF over GST control); with ERG it was 1.14 fold enrichment (6-mer frequency, TF over GST control); with ELF1, 1.19 fold enrichment (6-mer frequency, TF over GST control); in the test with EHF it was 1.1 fold enrichment (6-mer frequency, TF over GST control). The binding signal with SPI1 is 1.11 fold enrichment (6-mer frequency, TF over GST control); with SPIB it was 1.03 fold enrichment (6-mer frequency, TF over GST control); in the test with ELK3, 1.27 fold enrichment (6-mer frequency, TF over GST control).
Turning to CGTATA, the binding signal with FLI1 was 1.12 fold enrichment (6-mer frequency, TF over GST control); in the test with ELK1, 1.23 fold enrichment (6-mer frequency, TF over GST control); in the test with GABPA, 1.17 fold enrichment (6-mer frequency, TF over GST control); with ERG, 1.11 fold enrichment (6-mer frequency, TF over GST control); with ELF1, 1.11 fold enrichment (6-mer frequency, TF over GST control); with EHF, 1.09 fold enrichment (6-mer frequency, TF over GST control). Further, the binding signal in the test with SPI1 is 1.13 fold enrichment (6-mer frequency, TF over GST control); with SPIB it was 1.25 fold enrichment (6-mer frequency, TF over GST control); with ELK3, 1.16 fold enrichment (6-mer frequency, TF over GST control).
TTAATA: the binding signal was 1.28 fold enrichment (6-mer frequency, TF over GST control) in the test with FLI1; 1.23 fold enrichment (6-mer frequency, TF over GST control) with ELK1; 1.18 fold enrichment (6-mer frequency, TF over GST control) in the test with GABPA; 1.16 fold enrichment (6-mer frequency, TF over GST control) in the test with ERG; 1.16 fold enrichment (6-mer frequency, TF over GST control) with ELF1; 1.23 fold enrichment (6-mer frequency, TF over GST control) with EHF. Further, the binding signal with SPI1 was 1.09 fold enrichment (6-mer frequency, TF over GST control); with SPIB, 1.22 fold enrichment (6-mer frequency, TF over GST control); in the test with ELK3 it was 1.29 fold enrichment (6-mer frequency, TF over GST control).
Consider TTATGG, for which the binding signal with FLI1 was 1.42 fold enrichment (6-mer frequency, TF over GST control); with ELK1, 1.39 fold enrichment (6-mer frequency, TF over GST control); with GABPA, 1.39 fold enrichment (6-mer frequency, TF over GST control); with ERG it was 1.3 fold enrichment (6-mer frequency, TF over GST control); with ELF1, 1.3 fold enrichment (6-mer frequency, TF over GST control); with EHF, 1.46 fold enrichment (6-mer frequency, TF over GST control). Moreover, the binding signal with SPI1 is 1.34 fold enrichment (6-mer frequency, TF over GST control); with SPIB it was 1.44 fold enrichment (6-mer frequency, TF over GST control); with ELK3, 1.39 fold enrichment (6-mer frequency, TF over GST control).
In the case of AAGTTC, the binding signal with FLI1 was 1.36 fold enrichment (6-mer frequency, TF over GST control); with ELK1 it was 1.36 fold enrichment (6-mer frequency, TF over GST control); in the test with GABPA it was 1.47 fold enrichment (6-mer frequency, TF over GST control); with ERG, 1.36 fold enrichment (6-mer frequency, TF over GST control); in the test with ELF1, 1.34 fold enrichment (6-mer frequency, TF over GST control); in the test with EHF, 1.35 fold enrichment (6-mer frequency, TF over GST control). The binding signal with SPI1 was 1.54 fold enrichment (6-mer frequency, TF over GST control); with SPIB, 1.51 fold enrichment (6-mer frequency, TF over GST control); with ELK3 it was 1.36 fold enrichment (6-mer frequency, TF over GST control).
